KB-3-1 cytotox – KB-3-1 parental cell cytotoxicity | KB-3-1 viability, CellTiter-Glo ATP luminescence, 72 h | Potency, µM (top dose mostly 46.1 µM), usual class: cytotoxic | 400,000 tested, 1.4% active; note: % is set by controls: 0 for no effect and ±100 for the full control effect; nearly all actives have a fitted effect of over 60% in size
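Multi-concentration cytotoxicity screen in KB-3-1 cells grown in DMEM lacking phenol red with 10% FBS. After 72 h at 37 °C with compound, ATP-dependent luminescence was recorded.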
ALOX12 inh – inhibitors of human 12S-lipoxygenase ALOX12; P18054; purified 12hLO, xylenol orange hydroperoxide absorbance; 580,000 tested, 1.1% active; Potency, µM (highest dose often 108 µM), for inactives: top-dose activity change, negative = inhibition, actives largely listed as inhibitors; note: % is set by controls: 0 for no effect and ±100 for the full control effect
Target sequence (P18054 whole entry, looked up): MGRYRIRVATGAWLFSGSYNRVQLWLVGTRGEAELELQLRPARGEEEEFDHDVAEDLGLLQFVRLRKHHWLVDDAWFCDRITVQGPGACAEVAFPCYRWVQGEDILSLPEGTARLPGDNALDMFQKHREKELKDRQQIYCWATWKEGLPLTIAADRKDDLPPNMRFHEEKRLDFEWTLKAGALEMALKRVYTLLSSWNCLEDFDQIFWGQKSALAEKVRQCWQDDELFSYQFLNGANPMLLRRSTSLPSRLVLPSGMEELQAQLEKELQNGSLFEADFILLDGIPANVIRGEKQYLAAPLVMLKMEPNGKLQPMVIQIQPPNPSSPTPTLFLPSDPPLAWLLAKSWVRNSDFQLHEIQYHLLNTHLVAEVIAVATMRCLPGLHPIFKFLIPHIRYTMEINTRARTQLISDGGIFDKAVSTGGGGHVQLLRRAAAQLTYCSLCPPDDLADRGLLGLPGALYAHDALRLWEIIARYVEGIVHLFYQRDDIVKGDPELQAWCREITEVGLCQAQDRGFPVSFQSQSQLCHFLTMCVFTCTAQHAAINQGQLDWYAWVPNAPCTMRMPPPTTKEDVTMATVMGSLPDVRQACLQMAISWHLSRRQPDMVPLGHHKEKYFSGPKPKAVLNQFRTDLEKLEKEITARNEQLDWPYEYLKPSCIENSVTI
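Purified human 12hLO at 150 nM in 25 mM Hepes, 0.01% Triton X-100, pH 7.0, preincubated 15 min at room temperature with compound. Reaction started with 40 uM arachidonic acid, 30 min at room temperature. Hydroperoxide measured by Fe-xylenol orange, 573/405 nm absorbance ratio.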
SW480 rerep – induces DNA re-replication in SW480 colon adenocarcinoma cells | Potency, µM (titrated, usually from 46.1 µM), for the others: at the top dose re-replication activation, hits mostly activators | 340,000 tested, 1.8% active | SW480 DNA re-replication, Hoechst DNA content imaging, 48 h; note: % of control where 0% means no effect; nearly all actives have a fitted effect of over 55% in size
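SW480 cells exposed to compounds for 48 hr at 37 C, 5% CO2, then Hoechst-stained 40 min. Nuclear DNA content imaged by fluorescence scanning (405 nm excitation, 500-530 nm emission); re-replication scored as increased high-intensity nuclei.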
MCF10A rerep – induces DNA re-replication in MCF 10a normal breast cells. AID 624296. Potency, µM (top dose mostly 46.1 µM), for the others: at the highest dose activity, positive = re-replication, hits mostly activators. 350,000 tested, 2.9% active. MCF 10A DNA re-replication, Hoechst nuclear intensity, 48 h; note: % of control where 0% means no effect; nearly all actives have a fitted effect of over 50% in size
KB-V1 cytotox – kills drug-selected multidrug resistant KB-V1 cells; 400,000 tested, 3.4% active; KB-V1 MDR cells viability, CellTiter-Glo, 72 h; Potency, µM (doses to about 46.1 µM), actives largely listed as cytotoxic; note: % is set by controls: 0 for no effect and ±100 for the full control effect; nearly all actives have a fitted effect of over 60% in size
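KB-V1 cells (P-gp-expressing MDR subline of KB-3-1) in phenol-red-free DMEM with 10% FBS were exposed to library compounds over a concentration series for 72 h at 37 degrees C. Viability read by CellTiter-Glo luminescence; concentration-effect curves fitted after normalization.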
PINK1 expr mod – PINK1 expression modulation; PINK1 immunofluorescence, high-content cytometry, 24 h; Potency, µM (top dose mostly 76.6 µM), for inactives: at the top dose activation (PINK1 increase), hits mostly activators; 410,000 tested, 0.2% active; AID 624263; active = well fitted activation curve with a large enough effect; inconclusive = small, poorly fitted or top-dose-only effect; cell line not stated here; note: % of control where 0% means no effect; nearly all actives have a fitted effect of over 65% in size
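Stable cell line, 250 cells/well, 12 h attachment; compounds pinned at 5 concentrations, 24 h; CCCP control. Fixed with nuclear dye, primary antibodies 12 h at 10 degrees C, secondary plus cell stain; laser-scanning cytometer read.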
Active calls of the source: *; i = inactive; ? = inconclusive; . = not tested or not shown; [ ] = remark or other dose. Most compounds without a hit are left out; they make up all but 5.8% or so of the library. Unless noted, calls come from the whole dose curve; as a rule, active = well fitted curve in the direction sought with a large enough effect; inconclusive = small, poorly fitted or top-dose-only effect, or another doubt; inactive = no such curve, though single readings can be large; an effect the other way counts as inactive or inconclusive. Potency is the fitted concentration of half-maximal effect.

SMILES	KB-3-1 cytotox	ALOX12 inh	SW480 rerep	MCF10A rerep	KB-V1 cytotox	PINK1 expr mod
CCOC(=O)c1cc(C#N)c(Oc2ccc(F)cc2)nc1-c1ccccc1	i	19%	-4%	13%	9.2µM*	2%
COc1ccc(/C=N/NC(=O)c2ccc(CN3c4cccc5cccc(c45)S3(=O)=O)cc2)cc1	i	-19%	1%	16%	i	2%
O=C(Cc1cccs1)N1CCN(c2nc(-c3ccc(Cl)cc3)cs2)CC1	i	-5%	11%	26%	8.2µM*	-2%[38.3 µM]
Cc1cccc(NC(=O)CCN2CCN(C)CC2)c1	i	11%	-3%	9%	i	1%
Cc1ccc(S(=O)(=O)c2cc3c(=O)n4ccccc4nc3n(CC3CCCO3)c2=N)cc1C (stereo unspecified)	i	3%	16%	-17%	4.6µM*	5%
CCCCc1c(-c2ccccc2OC)ncn1Cc1cc(F)cc(F)c1	.	-6%	.	.	.	.
Cc1cccc(-c2noc(-c3ccc(N4CCCC4)c([N+](=O)[O-])c3)n2)c1	i	-7%	.	.	i	0%
COc1ccc(OC)c(NC(=O)CSc2nc3n[nH]c(C)c3c(=N)n2-c2cccc(Cl)c2C)c1	?	-4%	7%	27%	?	1%
COc1cccc2c1C(=O)c1c(O)c3c(c(O)c1C2=O)C[C@@](O)(C(=O)CO)C[C@@H]3OC1CC(N)C(O)C(C)O1 (stereo partly specified)	?	?	-10%	?	.	-6%
CCOc1ccc(S(=O)(=O)Nc2cc(S(=O)(=O)N(CC)CC)ccc2N2CCCC2)cc1	?	2%	?	-55%	2.6µM*	3%
CN(C(=O)CCCN1C(=O)c2ccccc2C1=O)C1CCCCC1	i	22%	-5%	4%	12µM*	3%
Oc1cccc2ccc(/C=C/c3c(F)cccc3Cl)nc12	?	-22%	18µM*	27%	i	-2%
COc1ccc(NC(=O)CSCc2cc(=O)c3cccc(F)c3[nH]2)cc1	.	-3%	.	.	.	.
CCc1ccc2oc(C(=O)NCCc3ccc(OC)c(OC)c3)cc(=O)c2c1	16µM*	-25%	.	.	5.2µM*	4%
CNC(=O)c1cccc(NC(=O)CSCc2csc(-c3ccccc3)n2)c1	.	-8%	.	.	.	.
Cc1c(C)n(Cc2ccccc2)c2ccc(C(=O)OCCCN(C)C)cc12	?	-24%	?	21µM*	?	-2%
CCOCCCNC(=S)N1CCCN(c2nc3cc(C)ccc3cc2C#N)CC1	i	-9%	5%	0%	i	0%
O=C(Nc1cccc(OCc2ccc(F)cc2)c1)c1ccncc1	.	32%	.	.	.	.
Cc1ccc(C#N)c(SCc2nnc(-c3ccc(Cl)cc3)o2)n1	i	2%	2.3µM*	0.73µM*	12µM*	11%
O=C(CCl)Nc1ccccc1Sc1ccc(Cl)cc1	?	-23%	15µM*	15µM*	?	.
CCn1c(=O)c(C(=O)NCc2ccccc2)c(O)c2ccccc21	i	24%	-12%	?	i	6%
CCSc1nnc(NC(=O)CSc2nnc(Cc3cccn3C)n2CCc2ccccc2)s1	i	5%	2%	-2%	8.2µM*	-5%[38.3 µM]
Nc1nc(CN2CCN(C(=O)c3ccc(Cl)c(Cl)c3)CC2)nc2ccccc12	.	38%	.	.	.	.
Cc1cc(C)n(-c2nc(Nc3ccccc3C(F)(F)F)nc(-n3nc(C)cc3C)n2)n1	i	?	?	?	0.92µM*	?
CC/C(=C\c1oc2cc3ccccc3cc2[n+]1CC)Nc1ccccc1	i	-27%	18µM*	23µM*	21µM*	?
SMILES	KB-3-1 cytotox	ALOX12 inh	SW480 rerep	MCF10A rerep	KB-V1 cytotox	PINK1 expr mod
Cc1ccc(S(=O)(=O)Oc2ccc3c(C(F)(F)F)cc(=O)oc3c2)cc1	.	-17%	.	.	.	.
COc1ccc(C(=O)NNC(=S)NC(=O)c2ccc(OC)cc2)cc1	?	?	0%	?	i	10%
CN(Cc1ccsc1)C(=O)CCc1ccsc1	.	0%	.	.	.	.
Oc1cc(-c2cccnc2)cc2cccnc12	?	-21%	?	10µM*	?	5%
COc1ccc(-c2cc(-c3ccccc3)c(C#N)c(S(C)=O)n2)cc1 (stereo unspecified)	?	-22%	?	5.2µM*	i	-3%
O=C(CSc1nc2ccccc2[nH]1)N1c2ccccc2Sc2ccccc21	i	-13%	9%	-2%	12µM*	4%
O=C(Nc1cccc(-c2nc3ncccc3o2)c1)c1sc2cc(Cl)ccc2c1Cl	i	-1%	-3%	2%	i	10µM*
O=C(CN(Cc1ccccc1)S(=O)(=O)c1ccc(F)cc1)NCCC1=CCCCC1	i	-7%	-2%	10%	?	-2%
CCOC(=O)N1CCN(S(=O)(=O)c2ccc(C(=O)Nc3nnc(C4CC4)o3)cc2)CC1	i	18%	12%	?	i	1%
Cn1cccc1Cc1nnc(SCC(=O)NCCc2ccccc2)n1C	i	-24%	-7%	-1%	i	3%
O=c1ccc(N=Nc2ccccc2)ccc1O	?	45µM*	?	?	?	?

Bioassay records (PubChem BioAssay)
